This is a sample that favours compounds with a hit; in the whole collection about 21% have one here.
TDP1 cell CPT – growth inhibition of DT40 Tdp1-/-;hTDP1 cells with camptothecin (screen for TDP1 inhibitors). chicken DT40 Tdp1-/-;hTDP1 cells + 20 nM CPT, ATP luminescence, 48 h. Potency, µM (highest dose often 46.2 µM), for inactives: at the highest dose activity change, negative = growth inhibition, actives largely listed as inhibitors. 420,000 tested, 12% active; also: potency is read from the fitted curve at half-maximal effect; % is scaled to controls: 0 for no effect and ±100 for the full control effect; nearly all actives have a fitted effect of over 55% in size
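Chicken DT40 Tdp1-/- cells complemented with human TDP1, 400 cells/well, exposed to compounds plus 20 nM camptothecin for at least 48 h at 37 C; viability read as ATP content by CellTiter-Glo luminescence.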
TDP1 cell noCPT – qHTS for Inhibitors of human tyrosyl-DNA phosphodiesterase 1 (TDP1): qHTS in cells in absence of CPT. AID 686978, 2013. DT40 Tdp1-/- hTDP1 cells, no CPT, ATP luminescence, 48 h. 420,000 tested, 15% active. Potency, µM (titrated, usually from 46.2 µM), inactives show at the top dose activity change, negative = growth inhibition, hits mostly inhibitors; also: potency is read from the fitted curve at half-maximal effect; % is scaled to controls: 0 for no effect and ±100 for the full control effect; nearly all actives have a fitted effect of over 55% in size
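Chicken DT40 Tdp1-/- cells stably complemented with human TDP1 were seeded at 400 cells/well with DMSO in place of 20 nM camptothecin. After compound pinning, cells grew at least 48 hr at 37 °C; viability read by CellTiter-Glo luminescence.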
IL1B secr inh – blocks inflammasome-driven IL-1 beta release. THP-1 LPS/ATP IL-1B secretion, AlphaLISA, 16 h; active compounds read low. activity change, % at 57.5 µM. 360,000 tested, 4.7% active. AID 743279; in the data active = activity change below about -50%; inconclusive = mostly about -30% to -49%; also: % is scaled to controls: 0 for no effect and ±100 for the full control effect
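THP-1 cells pretreated 1 hr with compounds (up to 57.5 uM final), then stimulated with LPS (250 ng/mL final) plus ATP (1.25 mM final); secreted IL-1B measured by AlphaLISA after 16 hr, decreased signal indicating inhibition.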
DRD3 antagonist – blocks the human D3 dopamine receptor; P35462; D3R cells, DiscoveRx beta-arrestin luminescence, antagonist mode; active compounds read low; max response, negative = inhibition, %; 360,000 tested, 2.5% active; AID 652054; in the data active = max response below about -50%; inconclusive = no clear call, values can overlap the other calls; also: % is scaled to controls: 0 for no effect and ±100 for the full control effect
Target sequence (P35462 whole entry, looked up): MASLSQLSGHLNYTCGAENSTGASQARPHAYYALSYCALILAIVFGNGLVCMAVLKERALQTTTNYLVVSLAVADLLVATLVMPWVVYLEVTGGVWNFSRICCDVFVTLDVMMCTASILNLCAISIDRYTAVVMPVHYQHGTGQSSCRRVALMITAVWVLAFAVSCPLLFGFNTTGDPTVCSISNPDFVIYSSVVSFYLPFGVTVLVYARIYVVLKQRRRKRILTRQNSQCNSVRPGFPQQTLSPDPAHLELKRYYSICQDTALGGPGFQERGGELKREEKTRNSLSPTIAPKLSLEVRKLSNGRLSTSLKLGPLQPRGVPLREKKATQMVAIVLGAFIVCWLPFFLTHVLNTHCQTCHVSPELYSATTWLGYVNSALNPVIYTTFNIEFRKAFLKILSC
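Cells plated overnight at 1500 cells/well, then exposed to library compounds with dopamine controls for 90 minutes at 37 degrees C. DiscoveRx reagent added for 30–60 minutes at room temperature; luminescence read, quantitative HTS format.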
DRD3 agonist – agonists of human D3 dopamine receptor; P35462; D3R DiscoveRx beta-arrestin cells, luminescence, 90 min; max activation, %; 410,000 tested, 0.58% active; AID 652048; in the data active = max activation above about 30%; also: 0% is about no effect
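Cells at 1500/well, incubated overnight, then treated with pinned compounds (dopamine as control) for 90 min at 37 degrees C. DiscoveRx reagent added for 30 - 60 minutes at room temperature; luminescence read.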
ClpP mod – qHTS Assay for Activators of ClpP; ATP-dependent Clp protease proteolytic subunit (Bacillus subtilis (strain 168)), P80244; purified B. subtilis ClpP, FRET peptide cleavage, 20 min; Potency, µM (highest dose often 57.5 µM), inactives show at the top dose activity change, negative = active; 340,000 tested, 1.9% active; active = well fitted falling curve with a large enough effect; inconclusive = small, poorly fitted or top-dose-only effect; inactive = no such curve, though single readings can be large or run the other way; also: potency is read from the fitted curve at half-maximal effect; the source files actives as falling curves though it sought activators and does not explain the sign; nearly all actives have a fitted effect of over 65% in size
Target sequence (P80244 whole entry, looked up): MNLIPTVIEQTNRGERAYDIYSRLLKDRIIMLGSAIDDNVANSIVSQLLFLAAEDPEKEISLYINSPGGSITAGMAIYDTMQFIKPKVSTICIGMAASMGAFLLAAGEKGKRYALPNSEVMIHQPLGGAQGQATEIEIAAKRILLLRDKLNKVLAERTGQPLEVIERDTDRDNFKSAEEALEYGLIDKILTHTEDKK
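Buffer: 100 mM Tris/HCl pH8, 100 mM KCl, 0.05% low protease BSA, 2.5% glycerol, 0.01% Tween-20. ClpP 10 microg/mL final; 20 min RT; delta FRET normalized to ADEP and DMSO controls.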
* = called active by the depositor; u = inconclusive; x = no result given. Unless noted, calls follow the shape of the dose curve; as a rule, active = well fitted inhibition curve with a large enough effect; inconclusive = small, poorly fitted or top-dose-only effect; inactive = flat fitted curve, though single readings scatter.

SMILES	TDP1 cell CPT	TDP1 cell noCPT	IL1B secr inh	DRD3 antagonist	DRD3 agonist	ClpP mod
O=C(c1ccncc1)N1c2ccccc2Sc2ccccc21	21µM*	9.2µM*	2	29	-1	0%
COc1ccc(C2c3c(ncn(CCCO)c3=N)Oc3ccc4ccccc4c32)cc1 (stereo not drawn)	21µM*	15µM*	-96*	9	-2	x
CCN(CC)c1ccc(NC(=O)c2ccccc2F)cc1	u	23µM*	16	11	-2	-1%
CCOc1ccc(-n2c(C)nc3cc(C(=O)NCC4CCCO4)ccc32)cc1 (stereo not drawn)	-1%	-14%	14	-4	-14	x
Cc1ccc2nc(-c3ccc(NC(=O)CNC4CC4)cc3)sc2c1	16µM*	18µM*	-4	6	-7	4%
CCCCn1c(-c2ccc(C(C)(C)C)cc2)nc2cc3[nH]c(=O)c(C(C)C)nc3cc21	u	15µM*	27	12	8	4%
COC(=O)N[C@@H]1C[C@H]2[C@@H]3CC[C@H]4C[C@@H](OC)CC[C@]4(C)[C@H]3CC[C@]12C	u	u	51	35	28	2%
COc1ccc2oc(C(=O)NCCc3ccccc3)c(C)c2c1	0%	u	-27	0	2	x
O=C(c1ccc(Cl)c(Cl)c1)N1CCC(=O)N([C@H](COCc2ccc(Cl)cc2)Cc2ccccc2)CC1	u	23µM*	-67*	8	2	-3%
O=C(Cc1ccccc1)c1ccccc1C(=O)N1CCCCC1	2%	-8%	1	19	1	0%
CCCCCCc1cc2cc(-c3nnc(-c4ccc(C)cc4)o3)c(=O)oc2cc1O	-17%	u	x	x	10	1%
O=C(Nc1ccccc1)Nc1ccccc1C(=O)NCC1CC1	-13%	-13%	0	-12	-11	-3%
COc1ccc(OC)c(CCNC(=O)c2ccc3[nH]c(C)c(C)c3c2)c1	u	21µM*	x	x	-11	-26%
Cc1cccc(NC(=O)CSc2nnc3scc(-c4ccccc4)n23)c1	u	21µM*	x	x	2	2%
COc1ccccc1C(=O)NCC(=O)NNC(=O)C1COc2ccccc2O1 (stereo not drawn)	-2%	-1%	-5	-17	2	-1%
Cc1cc(C)nc(N/C(=N\S(=O)(=O)Cc2ccccc2)Nc2ccc(F)c(Cl)c2)n1	18µM*	26µM*	4	9	1	2%
O=S(=O)(c1ccc(-c2n[nH]c(=S)o2)cc1)N1CCCCC1	-6%	-18%	20	-2	3	x
O=C(COC(=O)c1cccc(S(=O)(=O)N2CCCCC2)c1)NCc1cccc(Cl)c1	0%	1%	-2	11	-7	u
Cc1cc(F)ccc1-c1cc(C(=O)NCc2ccc(C(F)(F)F)cc2)[nH]n1	u	-26%	-4	u	-16	0%
Cc1cc(Oc2ccc(Br)cc2)nc(SCC(=O)c2ccccc2)n1	23µM*	21µM*	24	1	7	-10%
CCc1nc(OCc2ccco2)c2sc3nc4c(cc3c2n1)COC(C)(C)C4	26µM*	16µM*	4	0	4	-17%
COc1ccccc1C1CC(=O)NC(C)=C1C(=O)OC1CCCCCC1 (stereo not drawn)	21µM*	13µM*	x	x	8	-14%
CC1CCCC(NC(=O)C2CCN(C(=O)Nc3ccccc3)CC2)C1C (stereo not drawn)	-20%	-21%	0	-3	-11	-7%
CCN(c1ccccc1)S(=O)(=O)c1ccc(C(=O)NCC(=O)Nc2ccc(F)c(F)c2F)cc1	15µM*	15µM*	-28	-97*	-9	0%
CC1CCN(C(=S)SCc2nc(N)nc(Nc3ccccc3)n2)CC1	-12%	-12%	-9	-2	3	1%
SMILES	TDP1 cell CPT	TDP1 cell noCPT	IL1B secr inh	DRD3 antagonist	DRD3 agonist	ClpP mod
Cn1c(=O)c2c(-c3ccc(Cl)cc3)ccnc2n(C)c1=O	-11%	u	x	x	-4	-15%
COc1ccc(/C=N/c2c(-c3ccco3)nc3ccccn23)cc1OC	u	u	-19	27	-2	28µM*
CCN(c1cccc(C)c1)S(=O)(=O)c1ccc2c3c(cccc13)C(=O)N2	u	11µM*	0	24	2	-10%
COc1ccc(-n2ncc3c2CC(C)(C)CC3NC(=O)c2c(C)cc(=O)oc2C)cc1 (stereo not drawn)	26µM*	u	-2	-12	-5	-2%
CCOc1ccccc1N(CC(=O)Nc1ccccc1Br)S(=O)(=O)c1ccccc1	u	u	1	-23	2	2%
COC(=O)c1ccc(/C=C/c2c(-c3ccc(OC)cc3)oc3ccccc23)cc1	18µM*	18µM*	-6	0	8	4%
COc1cccc(C(=O)N2CCC[C@H]2C(=O)N2CCC[C@H]2C(=O)N[C@H](C)c2ccccc2)c1	-7%	-13%	21	-5	5	-1%
CCC1CCCCN1C(=O)c1sc2nc(C)nc(N(CC)CC)c2c1C (stereo not drawn)	u	16µM*	18	15	0	0%
COc1ccc(OCCSc2ncc(CO)n2C)cc1	-24%	2%	14	19	3	x
O=[N+]([O-])c1ccc(C=NN2CCCCCC2)cc1	u	18µM*	u	-26	3	1%
C[C@@H]1CN([C@H](C)CO)C(=O)c2cc(NC(=O)Nc3ccc4c(c3)OCO4)ccc2O[C@H]1CN(C)Cc1ccncc1	5%	-19%	0	4	32*	0%
Cc1ccc(-n2ncc(C(=O)N3CCN(c4cccc(C)c4)C(C)C3)c2C2CCN(C(=O)OC(C)(C)C)CC2)cc1 (stereo not drawn)	15µM*	23µM*	x	x	-9	0%
Cc1cc(C(=O)N/N=C/c2cc(Br)ccc2OC(=O)c2ccccc2Cl)n[nH]1	5.8µM*	4.6µM*	78	0	6	-1%
COc1ccc(/C=C/C(=O)NC(=S)Nc2ccc(S(=O)(=O)N=C(N)N)cc2)cc1OC	1%	-10%	-2	-9	9	-2%
CCc1nnc(SCC(=O)Nc2ccc(N3CCN(S(C)(=O)=O)CC3)cc2)o1	u	-26%	-12	5	1	x
CN1CCN(Cc2cc(COCc3ccccc3)c3cccnc3c2O)CC1	3.3µM*	3.3µM*	-97*	u	-13	-1%
CN1CCN(C(=O)c2cnn(-c3ccccc3)c2C2CCN(C(=O)OC(C)(C)C)CC2)CC1	-3%	-10%	x	x	-1	-1%
O=C(CSc1nc2ccccc2c(=O)n1CCCN1CCOCC1)Nc1ccc(F)c(Cl)c1	u	u	u	9	-6	-2%

Screens deposited in PubChem BioAssay by National Center for Advancing Translational Sciences (NCATS).
